The values that follow come from PubChem BioAssay (NCATS).

The target of assay [1] is Aldehyde dehydrogenase, mitochondrial (Homo sapiens) (UniProt P05091). The experiment in a line: qHTS for Inhibitors of the Aldehyde Dehydrogenase Family (ALDH2) Primary screen (AID 2061308).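 For activity change, negative = inhibition: plate controls were vehicle for no effect and reference inhibitor for full effect.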 Note: nearly all actives have a fitted effect of over 55% in size. Note: potency is the fitted concentration of half-maximal effect. The conditions noted are these: ALDH2 enzyme inhibition qHTS, 1536-well; series mostly up to 56 µM. For orientation: qHTS replaces the single test concentration by a dilution series.

The target of assay [2] is Retinaldehyde dehydrogenase 3 (Homo sapiens) (UniProt P47895). Nature of the assay: qHTS for Inhibitors of the Aldehyde Dehydrogenase Family (ALDH1A3) Primary screen (AID 2061315).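 Note: plate controls were DMSO vehicle for no effect and reference inhibitor for full effect.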 The conditions noted are these: ALDH inhibition qHTS; series mostly up to 56 µM.
The target of assay [3] is Retinal dehydrogenase 2 (Homo sapiens) (UniProt O94788). Nature of the assay: qHTS for Inhibitors of the Aldehyde Dehydrogenase Family (ALDH1A2) Confirmation screens (AID 2061314). Note: nearly all actives have a fitted effect of over 65% in size. Note: potency is the fitted concentration of half-maximal effect. The following applies: ALDH1A2 enzyme inhibition qHTS confirmation; series mostly up to 45.9 µM.
For assay [4], the target named is Aldehyde dehydrogenase 1A1 (Homo sapiens) (UniProt P00352). The experiment in a line: qHTS for Inhibitors of the Aldehyde Dehydrogenase Family (ALDH1A1) Confirmatory screens (AID 2061316). Note: potency is the fitted concentration of half-maximal effect; nearly all actives have a fitted effect of over 65% in size. The following applies: ALDH inhibition qHTS; series mostly up to 47.3 µM.

Structures are written as SMILES. Records with an inconclusive call do not appear. A number with no mark means an inactive call. The source made the active and inactive calls. Calls come from the whole dose curve; as a rule, active = well fitted curve in the direction sought with a large enough effect; inconclusive = small, poorly fitted or top-dose-only effect, or another doubt; inactive = no such curve, though single readings can be large; an effect the other way counts as inactive or inconclusive.

On to `C=CCNc1oc(-c2ccc(Cl)cc2)nc1C#N`, for which the Potency entry in assay [1] and in assay [2] was “inactive” throughout.
As for `CC(O)c1ccc(-c2ccc3ncnc(N4CCOCC4)c3c2)o1` (stereo not drawn), the Potency in assay [1] is 8.91 µM (active); in assay [3], 14.2 µM (active); in assay [4], 11.3 µM (active). Besides, the Potency entry in assay [2] is “inactive”.
For the compound `Cc1cccc(-n2cnc3cc(C(=O)NC4CCCCC4)ccc32)c1`, the Potency entry in assay [1] and in assay [2] was “inactive” throughout.
Turning to `O=S(=O)(Nc1nccs1)c1ccc(Nc2nc(-c3ccc(F)cc3)cs2)cc1`, the Potency result in assay [1] and in assay [2] was “inactive” in each case. The Potency in assay [3] is 14.2 µM (active); in assay [4], 11.3 µM (active).
Take `Cc1ccc2nc3sc(C(=O)N4CCN(C5CCN(C)CC5)CC4)cc3cc2c1`: the Potency entry in assay [1], in assay [3] and in assay [2] was “inactive” each time. Also, in assay [4], the Potency is 12.7 µM (active).
In the case of `O=C(Nc1cncnc1)c1cccs1`, the Potency entry in assay [1] and in assay [2] was “inactive” throughout.
As for `COc1ccc(N2C(=O)c3ccccc3C2=O)cc1`, the Potency result in assay [1] and in assay [2] was “inactive” each time.
For the compound `CN(Cc1cccs1)c1ncnc2ccc(-c3ccc4cn(C)nc4c3)cc12`, the Potency entry in assay [1] and in assay [2] was “inactive” in each case.
Turning to `Cc1ccc(NS(=O)(=O)c2cc3c(cc2F)NC(=O)CC3)cc1Cl`, the Potency result in assay [1] and in assay [2] was “inactive” in each case.
On to `O=C(Nc1ncc(Cc2ccc(C(F)(F)F)cc2)s1)c1ccc(-c2ccccc2)o1`, for which the Potency result in assay [1] and in assay [2] was “inactive” each time.
Turning to `COc1cc(O)c(C(CC(=O)N2CCC[C@@H](C)C2)c2ccc3c(c2)OCO3)c(OC)c1` (stereo partly drawn), the Potency result in assay [1] and in assay [2] was “inactive” throughout.
Turning to `Nc1nc2c(c(N3CC[C@@H](N)C3)n1)CCCc1ccccc1-2`, the Potency entry in assay [1] and in assay [2] was “inactive” each time.
For `COc1ccc(Cl)cc1C(=O)Nc1nc(-c2ccccc2)cs1`, the Potency result in assay [1] and in assay [2] was “inactive” in each case.
Consider `O=C(NCCc1ccc2c(c1)OCO2)c1cc2sccc2n1Cc1ccccc1`, for which the Potency entry in assay [1] and in assay [2] was “inactive” throughout.
Take `CC(C)CC(OC(=O)CNC(=O)c1ccccc1)C(=O)Nc1cc(C(F)(F)F)ccc1Cl` (stereo not drawn): the Potency result in assay [1] and in assay [2] was “inactive” throughout.
Consider `Cc1nc(NCCO)c2nc(-c3ccccc3)n(CC3CCN(C)CC3)c2n1`, for which the Potency result in assay [1] and in assay [2] was “inactive” each time.
For `O=C(Nc1ccc(F)c(C(F)(F)F)c1)Nc1cccc(-c2ccncc2)n1`, the Potency entry in assay [1] and in assay [2] was “inactive” throughout.
For the compound `CC1(C)CC[C@]23CO[C@@]4(CCC5[C@@]6(C)CC[C@H](O[C@@H]7OC[C@H](O[C@@H]8O[C@H](CO)[C@@H](O)[C@H](O)[C@H]8O)[C@H](O)[C@H]7O[C@@H]7O[C@H](CO)[C@@H](O[C@@H]8O[C@H](CO)[C@@H](O)[C@H](O)[C@H]8O)[C@H](O)[C@H]7O)[C@@](C)(CO)C6CC[C@@]5(C)[C@]4(C)C[C@H]2OC2OCC(O)C(O)C2O)C3C1` (stereo partly drawn), the activity change, negative = inhibition in assay [1] was -1.32% [at 11.2 µM]; in assay [2] it was 1.39% [at 11.2 µM].
Regarding `Cc1nc(-c2ccc([S+](=O)([O-])N3CCN([S+](=O)([O-])c4c(F)cccc4F)CC3)s2)cs1`, the Potency result in assay [1] and in assay [2] was “inactive” each time.
With `Fc1cnc(-c2ccccc2C(F)F)nc1NCc1ccc(-c2ccn[nH]2)cc1`, the Potency result in assay [1] and in assay [2] was “inactive” each time.
As for `COc1cccc(-c2ccc3ncnc(NCc4cc(C)cs4)c3c2)c1`, the Potency result in assay [1] and in assay [2] was “inactive” in each case.
Regarding `c1nc(NCCC2CCCO2)c2cc(-c3ccc4c(c3)OCO4)ccc2n1` (stereo not drawn), the Potency result in assay [1] and in assay [2] was “inactive” throughout.
`CCCn1c(C)nc2c(NC(C)CCCN(CC)CC)nc(C)nc21` (stereo not drawn): the Potency entry in assay [1] and in assay [2] was “inactive” in each case.
In the case of `Clc1ccccc1-c1ccc2ncnc(NCc3ccc4c(c3)OCO4)c2c1`, the Potency result in assay [1] and in assay [2] was “inactive” in each case.
Take `CCN(C)c1ncnc2ccc(-c3ccc4c(c3)OCO4)cc12`: the Potency entry in assay [1] and in assay [2] was “inactive” in each case.
`CCc1ccc(NC(=O)C(=O)NNC(=O)Cc2ccc(Cl)c(Cl)c2)cc1`: the Potency entry in assay [1] and in assay [2] was “inactive” throughout.
Regarding `CCOC(=O)C1CCN(C(=O)C(C)(C)NC(=O)Nc2ccc(Cl)cc2Cl)CC1`, the Potency result in assay [1] and in assay [2] was “inactive” in each case.
Turning to `CCOc1cc(CCNC(=O)c2cc3sccc3n2Cc2ccccc2)cc(F)c1OCC`, the Potency entry in assay [1] and in assay [2] was “inactive” in each case.
As to `Cc1ccc(-c2ccc(=O)n(CC(=O)NCCC3CC3)n2)cc1`, the Potency result in assay [1] and in assay [2] was “inactive” each time.
In the case of `O=C(O)c1ccnc2c(O)cccc12`, the Potency entry in assay [1] and in assay [2] was “inactive” throughout.
Turning to `Fc1cccc(CNc2ncnc3ccc(-c4ccccc4Cl)cc23)c1`, the Potency result in assay [1] and in assay [2] was “inactive” throughout.
Consider `CCCn1c(C)nc2c(NCCN(CC)CC)nc(C)nc21`, for which the Potency result in assay [1] and in assay [2] was “inactive” throughout.
`Fc1ccc(-c2nnc(CCCCSc3nnc(-c4cccc5ccccc45)o3)o2)cc1`: the Potency result in assay [1] and in assay [2] was “inactive” throughout.
For the compound `Cc1nc(CNc2ncnc3ccc(-c4ccc(CO)o4)cc23)cs1`, the Potency entry in assay [1] and in assay [2] was “inactive” throughout.
With `Fc1ccc(CNc2nc(-c3ccccc3C(F)(F)F)nc3ccccc23)cc1`, the Potency result in assay [1] and in assay [2] was “inactive” throughout.
Take `Nc1ccc(S(=O)(=O)Nc2cccc3cccnc23)cc1`: the Potency entry in assay [1] and in assay [2] was “inactive” in each case.
Consider `C=C(C)C(=O)O[C@H]1C[C@@](C)(O)C(=O)CC(O)/C(C)=C\[C@H]2OC(=O)C(=C)[C@H]12` (stereo partly drawn), for which the Potency result in assay [1] and in assay [2] was “inactive” throughout.
On to `COc1ccc(CN(Cc2ccccc2)C(=O)c2ccccc2)cc1COc1ccc(NC(C)=O)cc1`, for which the Potency entry in assay [1] and in assay [2] was “inactive” throughout.
As for `Cc1ccc(OCCn2c(CCNC(=O)c3cccc4[nH]ccc34)nc3ccccc32)cc1`, the Potency entry in assay [1] and in assay [2] was “inactive” throughout.
With `COc1cc(OC)cc(C2=Nn3c(nnc3-c3cccc(OC)c3)SC2)c1`, the Potency entry in assay [1] and in assay [2] was “inactive” throughout.
In the case of `O=C(OCC#CCSc1nnc(-c2cccc3ccccc23)o1)c1ccc(Cl)c(C(F)(F)F)c1`, the Potency result in assay [1] and in assay [2] was “inactive” in each case.
